Assay outcomes (PubChem BioAssay)
A selection: hits, their analogues and other compounds. The true share with any hit is near 7.5%.
Rab9 prom act: activates the Rab9 promoter; Huh7 Rab9 promoter-luciferase reporter, luminescence, 24 h; Potency, µM (top dose mostly 9.22 µM), for the others: at the top dose activation, negative = inhibition, hits mostly activators; 2.8% of 320,000 active; AID 485297; note: % of control where 0% means no effect; nearly all actives have a fitted effect of over 60% in size
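Luminescence from Amplite-detected luciferase (10 minutes, ambient) reports Rab9 promoter activation. Before that, stable Rab9-luciferase Huh7 cells (1500/well, reduced-serum OP-MEM I plus 10% FBS) were exposed to compound for 24 hours at 37C.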
KinaseGlo FLuc: blocks Kinase-Glo luciferase, a counter-screen artifact. Q27757. Kinase-Glo luciferase, ATP luminescence, 8 min. Potency, µM (titrated, usually from 38.3 µM), without a hit: at the top dose activity change, negative = inhibition, most hits filed as inhibitors. 0.28% of 200,000 active; note: % is set by controls: 0 for no effect and ±100 for the full control effect; nearly all actives have a fitted effect of over 60% in size
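Compound is pinned into ATP-containing buffer (10 uM ATP, imidazole pH 7.2, 7 mM MgCl2). Kinase-Glo luciferase reagent is then added. Light output is recorded following an 8-min room-temperature incubation.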
SMN2 splice up: enhancers of SMN2 splice variant expression; 2.8% of 210,000 active; HEK293 SMN2-luciferase splicing reporter, luminescence, 30-36 h; Potency, µM (titrated, usually from 46.1 µM), for the others: at the top dose activity change, positive = activation, usual class: activators; note: % of control where 0% means no effect; nearly all actives have a fitted effect of over 55% in size
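HEK293 cells carry an SMN2 […]–luciferase reporter in which exon 7 inclusion puts luciferase in frame. Cells were plated 10-12 h before compound addition, then incubated 30-36 h at 37C. ONE-Glo luminescence was read; sodium butyrate at 4.5 mM final served as control.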
NPC1 promoter act: NPC1 promoter activation; 2.4% of 320,000 active; Potency, µM (doses to about 9.22 µM), inactives show at the top dose activation, actives largely listed as activators; Huh7 NPC1 promoter luciferase reporter, 24 h; note: % of control where 0% means no effect; nearly all actives have a fitted effect of over 60% in size
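Stable NPC1-promoter luciferase Huh7 line; cpd (DMSO) 24 h, 37 °C, 5% CO2; Amplite luciferase reagent 10 min RT; luminescence readout. qHTS format.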
ELG1 genotox: genotoxicity induction in ELG1-luciferase HEK293T cells; Potency, µM (titrated, usually from 46 µM), inactives show at the highest dose activity change, positive = activation, most hits filed as activators; HEK293T ELG1-luciferase reporter, luminescence, 16 h; 1.3% of 330,000 active; note: % of control where 0% means no effect; nearly all actives have a fitted effect of over 60% in size
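Step 1: seed 2,000 HEK293T ELG1-luciferase cells per well. Step 2: add compound or DMSO, incubate 16 hr at 37 °C. Step 3: ONE-Glo, 30 min at room temperature, read luminescence.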
FLuc counter: firefly luciferase modulation, counter-screen for miR-21 project | P08659 | purified FLuc, Km substrates, luminescence inhibition | Potency, µM (top dose mostly 57.5 µM), for inactives: at the top dose activity change, negative = inhibition, hits mostly inhibitors | 6.9% of 360,000 active | AID 588342;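 note: plate controls were vehicle for no effect and reference inhibitor for full effect; nearly all actives have a fitted effect of over 55% in size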
Target sequence (P08659 whole entry, looked up): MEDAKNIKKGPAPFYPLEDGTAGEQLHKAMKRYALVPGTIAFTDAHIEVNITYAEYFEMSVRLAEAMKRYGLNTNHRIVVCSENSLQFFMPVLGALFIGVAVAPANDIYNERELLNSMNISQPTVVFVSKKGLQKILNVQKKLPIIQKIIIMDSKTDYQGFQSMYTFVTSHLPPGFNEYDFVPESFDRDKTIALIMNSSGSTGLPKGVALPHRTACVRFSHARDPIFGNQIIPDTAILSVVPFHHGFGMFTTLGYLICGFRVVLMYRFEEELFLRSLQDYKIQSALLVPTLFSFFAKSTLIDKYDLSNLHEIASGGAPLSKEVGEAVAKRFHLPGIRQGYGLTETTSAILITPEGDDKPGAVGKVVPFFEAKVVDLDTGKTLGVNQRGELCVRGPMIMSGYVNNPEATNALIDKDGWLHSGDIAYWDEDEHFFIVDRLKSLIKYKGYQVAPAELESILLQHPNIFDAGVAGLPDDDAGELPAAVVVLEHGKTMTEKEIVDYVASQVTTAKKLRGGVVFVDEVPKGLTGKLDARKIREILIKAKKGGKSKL
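Purified P. pyralis luciferase (10nM final) with 10uM D-luciferin and 10uM ATP (Km levels) in 50mM Tris acetate pH 7.5, 10mM Mg acetate, 0.01% Tween-20, 0.05% BSA; qHTS 6-point titration, ~60 µM downward; luminescence read.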
* hit, by the source's call. Calls come from the whole dose curve; as a rule, active = well fitted curve in the direction sought with a large enough effect; inconclusive = small, poorly fitted or top-dose-only effect, or another doubt; inactive = no such curve, though single readings can be large; an effect the other way counts as inactive or inconclusive. Potency is the fitted concentration of half-maximal effect.

Results for O=C(O)c1cc(-c2ccc(/C=N/Nc3ccc(Cl)cc3)o2)ccc1Cl ?
Rab9 prom act: 3%; KinaseGlo FLuc: 2%; SMN2 splice up: 0%; NPC1 promoter act: 14%; ELG1 genotox: 0%; FLuc counter: 11µM*

Results for c1ccc(-c2ccc(-c3nc(-c4cccnc4)no3)cc2)cc1 ?
Rab9 prom act: inconclusive; KinaseGlo FLuc: -10%; SMN2 splice up: 13µM*; NPC1 promoter act: 1.3µM*; ELG1 genotox: 2.3µM*; FLuc counter: 1.3µM*

Results for C(=C\c1ccccc1)/C=N/N1CCN(c2ccccn2)CC1 ?
Rab9 prom act: inconclusive; KinaseGlo FLuc: -7%; SMN2 splice up: inconclusive; NPC1 promoter act: inconclusive; ELG1 genotox: 4.1µM*; FLuc counter: 12µM*

How did O=S(=O)(Cc1noc(-c2ccccc2Cl)n1)c1ccccn1 do in these assays?
Rab9 prom act: 1.4µM*; NPC1 promoter act: 1.6µM*; ELG1 genotox: inconclusive; FLuc counter: 11µM*

How did COc1ccc(NC(=O)/C=C/c2ccc3c(c2)OCO3)cc1 do in these assays?
Rab9 prom act: 3.2µM*; KinaseGlo FLuc: -15%; SMN2 splice up: 18µM*; NPC1 promoter act: inconclusive; ELG1 genotox: inconclusive; FLuc counter: 2.7µM*

What do the screens show for `CCCN(CCC)C(=O)Nc1cc(Cl)ccc1OC`?
Rab9 prom act: -4%; NPC1 promoter act: -1%; ELG1 genotox: -3%; FLuc counter: 0%

How did COc1cccc(C(=O)NC(=O)Nc2cc(C)[nH]n2)c1 do in these assays?
Rab9 prom act: 1.6µM*; NPC1 promoter act: 2µM*; ELG1 genotox: inconclusive; FLuc counter: 9.5µM*

Results for Cc1ccc(N2CCN(/N=C/C(Cl)=C/c3ccccc3)CC2)cc1 ?
Rab9 prom act: -3%; KinaseGlo FLuc: -2%; SMN2 splice up: 5%; NPC1 promoter act: 3%; ELG1 genotox: 1%; FLuc counter: -4%

Results for CCOc1ccc(N/C(C)=C/C(=O)c2ccc3c(c2)OCCO3)cc1 ?
Rab9 prom act: 2.2µM*; NPC1 promoter act: 3.2µM*; ELG1 genotox: inconclusive; FLuc counter: 5.4µM*

What do the screens show for `Cc1cc(N/N=C/c2ccccc2)nc(NCc2ccccc2)n1`?
Rab9 prom act: 3%; KinaseGlo FLuc: -2%; SMN2 splice up: -4%; NPC1 promoter act: -2%; ELG1 genotox: 0%; FLuc counter: 6µM*

Results for CCOC(=O)C1CCN(C(=O)c2ccc(NC(=O)c3nsc4ccccc34)cc2)CC1 ?
FLuc counter: 15µM*

Results for CC(=O)Nc1csc2ccccc12 ?
Rab9 prom act: 0%; KinaseGlo FLuc: -2%; SMN2 splice up: 18%; NPC1 promoter act: 1%; ELG1 genotox: -2%; FLuc counter: 1%

What do the screens show for `CCOC(=O)Cc1csc(SCn2nnc3ccccc3c2=O)n1`?
Rab9 prom act: 0%; KinaseGlo FLuc: -5%; SMN2 splice up: 5%; NPC1 promoter act: 3%; ELG1 genotox: 2%; FLuc counter: -3%

Results for O=C1OCCN/C1=C\C(=O)c1ccc(Cl)cc1 ?
Rab9 prom act: -7%; NPC1 promoter act: -2%; ELG1 genotox: -6%; FLuc counter: 24µM*

Results for O=C(Cc1ccccc1[N+](=O)[O-])OCC(=O)c1c[nH]c2ccccc12 ?
Rab9 prom act: inconclusive; NPC1 promoter act: inconclusive; ELG1 genotox: 13%; FLuc counter: 11µM*

Results for O=C(COc1ccccc1)Nc1ccc(S(=O)(=O)N2CCOCC2)cc1 ?
Rab9 prom act: 3%; KinaseGlo FLuc: 0%; SMN2 splice up: -6%; NPC1 promoter act: -1%; ELG1 genotox: 0%; FLuc counter: 0%

What do the screens show for `Cn1c(C(=O)NC2CCCCC2)cc2sccc21`?
Rab9 prom act: 4µM*; NPC1 promoter act: inconclusive; ELG1 genotox: inconclusive; FLuc counter: 17µM*

Results for CC1CCN(C(=O)c2ccc3c(c2)OCCO3)CC1 ?
Rab9 prom act: 25%; KinaseGlo FLuc: -2%; SMN2 splice up: inconclusive; NPC1 promoter act: 26%; ELG1 genotox: inconclusive; FLuc counter: inconclusive

How did CN(C)c1ccc(C2C3CCCc4ccccc4C3=NN2C)cc1 (stereo not given) do in these assays?
Rab9 prom act: 3.2µM*; NPC1 promoter act: inconclusive; ELG1 genotox: 9%; FLuc counter: 19µM*

How did Cc1ccc(Cl)cc1NC(=O)C(C)n1nc(-c2ccccc2)ccc1=O (stereo not given) do in these assays?
SMN2 splice up: -3%; FLuc counter: -11%

How did COc1ccc(NC(=O)CSc2nccn2Cc2ccco2)cc1 do in these assays?
Rab9 prom act: 3.5µM*; NPC1 promoter act: 2.5µM*; ELG1 genotox: 16µM*; FLuc counter: 24µM*

What do the screens show for `COc1cc(SC)ccc1C(=O)NC(C)C`?
Rab9 prom act: -4%; KinaseGlo FLuc: -1%; SMN2 splice up: -2%; NPC1 promoter act: -3%; ELG1 genotox: 4%; FLuc counter: -4%

Results for O=C(/C=C/c1ccc2c(c1)OCO2)Nc1nc(-c2ccc(F)cc2F)cs1 ?
Rab9 prom act: -12%; KinaseGlo FLuc: 1%; SMN2 splice up: -82%; NPC1 promoter act: -7%; ELG1 genotox: 8%; FLuc counter: 1%

What do the screens show for `COc1ccc(OC)c(CCNC(=O)CS(=O)(=O)Cc2nc(-c3cccc(Cl)c3)oc2C)c1`?
SMN2 splice up: -24%; FLuc counter: -15%

What do the screens show for `Cc1cc(NC(=O)CSc2nnc(-c3ccco3)o2)no1`?
KinaseGlo FLuc: -2%; SMN2 splice up: -10%; FLuc counter: 0%

What do the screens show for `O=C(Nc1ccc(N2CCOCC2)c(Cl)c1)c1ccc(Br)o1`?
Rab9 prom act: 3.2µM*; KinaseGlo FLuc: -23%; SMN2 splice up: 4.5µM*; NPC1 promoter act: 1.4µM*; ELG1 genotox: inconclusive; FLuc counter: 8.5µM*

How did CSc1ccccc1C(=O)Nc1c(C)cccc1C do in these assays?
Rab9 prom act: -2%; NPC1 promoter act: -4%; ELG1 genotox: 0%; FLuc counter: 3%

Results for O=C(c1cc2ccccc2[nH]1)N(Cc1cccnc1)CC1CCCN(C2CCCCC2)C1 (stereo not given) ?
Rab9 prom act: 0%; NPC1 promoter act: -3%; ELG1 genotox: 5%; FLuc counter: inconclusive
